# Bioassay records as filed in PubChem.
# Tb PYK inh – inhibitors of Trypanosoma brucei pyruvate kinase; Q57TT1; TbPYK enzyme, Kinase-Glo Plus ATP luminescence, 45 min; Potency, µM (titrated, usually from 76.8 µM), for inactives: at the highest dose activity, negative = inhibition, usual class: inhibitors; 410,000 compounds, 0.12% hits; AID 624173; also: potency is read from the fitted curve at half-maximal effect; % is scaled to controls: 0 for no effect and ±100 for the full control effect; nearly all actives have a fitted effect of over 50% in size
#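 TbPYK + substrate in 50 mM TEA pH 7.2, 100 mM KCl, 10 mM MgCl2, 0.05% BSA, 0.01% Tween-20; cpd pinned; ADP 130 uM final; 45 min RT; Kinase-Glo Plus 10 min; luminescence endpoint.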
# RE007 growth inh – less growth of the S. pombe RE007 Vpr strain; S. pombe RE007 Vpr strain, BacTiter-Glo ATP luminescence, 24 h; Potency, µM (top dose mostly 92.2 µM), for inactives: at the top dose activity change, negative = less growth, most hits filed as inhibitors; 360,000 compounds, 0.21% hits; active = well fitted falling curve with a large enough effect; inconclusive = small, poorly fitted or top-dose-only effect; inactive = no such curve, though single readings can be large or run the other way; also: potency is read from the fitted curve at half-maximal effect; % is scaled to controls: 0 for no effect and ±100 for the full control effect; nearly all actives have a fitted effect of over 50% in size
#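 Fission yeast strain RE007, carrying one chromosomally integrated HIV-1 vpr copy, was seeded at OD 0.01 in PMG+AL medium with 23 nL pinned compound. After 24 h at 30 °C and 99% humidity, viability was read by BacTiter-Glo luminescence.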
# Shiga inhibitor – inhibitors of Shiga toxin in Vero cells. inhibition, % at 38.7 µM. Vero cells, Shiga toxin protein synthesis inhibition reporter. AID 2315. 290,000 compounds, 9.2% hits; in the data active = inhibition mostly above about 28%, no sharp cut-off; inactive = mostly below about 43%; also: 0% is about no effect
# CHX counter – counter-screen for Shiga toxin inhibitors: cycloheximide protein synthesis inhibition; cell reporter, cycloheximide protein synthesis inhibition counterscreen; 300,000 compounds, 12% hits; max response, %; in the data active = max response mostly above about 13%, no sharp cut-off; inactive = mostly below about 14%; also: read at 38.3 µM for the half of the compounds with a filed dose; 0% is about no effect
# Giardia FBPA inh – blocks Giardia fructose-bisphosphate aldolase activity | A8B2U2 | purified Giardia FBPA | Potency, µM (titrated, usually from 59.6 µM), inactives show at the highest dose activity, negative = inhibition, hits mostly inhibitors | 290,000 compounds, 0.71% hits; also: potency is read from the fitted curve at half-maximal effect; % is scaled to controls: 0 for no effect and ±100 for the full control effect; nearly all actives have a fitted effect of over 55% in size
#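 40 nM FBPA preincubated 10 min at RT with compound (up to 57.5 uM final), then substrate plus GAPDH/TPI/NAD/arsenate coupling and diaphorase/resazurin added. Fluorescence read after 20 min at RT, 525/598 nm.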
# LmPK inhibitor – inhibitors of Leishmania mexicana pyruvate kinase; Potency, µM (highest dose often 57.5 µM), inactives show top-dose activity change, negative = inhibition, hits mostly inhibitors; Q27686; 290,000 compounds, 0.37% hits; purified LmPK, Kinase-Glo ATP luminescence, 1 h; also: potency is read from the fitted curve at half-maximal effect; % is scaled to controls: 0 for no effect and ±100 for the full control effect
# Target sequence (Q27686 whole entry, looked up): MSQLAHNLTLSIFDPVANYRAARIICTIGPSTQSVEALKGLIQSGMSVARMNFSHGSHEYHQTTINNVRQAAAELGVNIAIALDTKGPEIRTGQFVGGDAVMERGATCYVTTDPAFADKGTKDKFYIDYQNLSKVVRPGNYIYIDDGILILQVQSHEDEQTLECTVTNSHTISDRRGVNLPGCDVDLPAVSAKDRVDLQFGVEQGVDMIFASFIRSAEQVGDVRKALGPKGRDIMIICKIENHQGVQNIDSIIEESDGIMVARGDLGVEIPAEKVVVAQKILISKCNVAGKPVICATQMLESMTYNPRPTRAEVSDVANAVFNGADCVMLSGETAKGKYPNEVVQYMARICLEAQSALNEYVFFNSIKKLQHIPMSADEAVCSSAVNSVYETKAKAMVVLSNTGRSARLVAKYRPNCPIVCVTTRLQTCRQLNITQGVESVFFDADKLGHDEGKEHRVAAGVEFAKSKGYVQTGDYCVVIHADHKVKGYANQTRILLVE
#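 0.1 nM LmPK, 0.5 mM PEP, 0.1 mM ADP; 50 mM imidazole pH 7.2, 7 mM MgCl2, 50 mM KCl; 1 h RT. Kinase-Glo luminescence readout, normalized to no-enzyme (full inhibition) and uninhibited wells.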
# * = called active by the depositor; ? = inconclusive; . = no result shown; + = active, no number; ! = not active in a repeat; [ ] = remark or other dose. The sample as a whole holds a higher share of hits than the screen did. Unless noted, calls follow the shape of the dose curve; as a rule, active = well fitted curve in the direction sought with a large enough effect; inconclusive = small, poorly fitted or top-dose-only effect, or another doubt; inactive = no such curve, though single readings can be large; an effect the other way counts as inactive or inconclusive.
SMILES,Tb PYK inh,RE007 growth inh,Shiga inhibitor,CHX counter,Giardia FBPA inh,LmPK inhibitor
Cc1c(C(=O)N2CCN(C(=O)c3ccccc3)CC2)oc2ccc(F)cc12,4%,10%,.,.,.,.
Cc1ccc(O)c(NC(=O)c2noc3c2CCCCC3)c1,4%,6%,185*,42*,-16%,-9%
Cc1cc(C(=O)COC(=O)CNC(=O)c2ccccc2)c(C)n1CC1CCCO1 (stereo unspecified),1%,-6%,134*,26*,2%,0%
COc1ccccc1C(=O)Nc1nc(-c2ccccc2)ns1,-6%,.,.,.,.,.
Cc1cc(OCc2cc(C(=O)N(Cc3nccn3C)C(C)C)no2)cc(C)c1Cl,0%,-7%,55*,26*,.,-8%
CC(C)(CCl)C(=O)Nc1ccc(C(F)(F)F)cc1,9%,-8%,26,28*,-8%,-2%
Cc1ccc(-n2[nH]c(C)c(/C=N/NC(=O)c3ccc(O)cc3O)c2=O)cc1,1%,-24%,73*,25*,5%,-2%
CCn1c(C)cc(/C=C2\C(=O)NC(=O)N(c3ccccc3C)C2=O)c1C,2%,10%,-10,-1,0%,2%
N[C@@H](C(=O)N[C@@H]1C(=O)N2C(C(=O)O)=C(Cl)CS[C@H]12)c1ccccc1,-9%,-1%,-4,-2,20µM*!,4%
CCOc1ccccc1NC(=O)Nc1cc2c(cc1N1CCCCC1)n(CC)c(=O)n2CC,-10%,.,.,.,.,.
Cc1ccsc1/C=N/n1c(-c2ccccc2)n[nH]c1=S,-23%,7%,-9,1,1%,-11%
O=C(c1cc(F)ccc1F)C1CCCN(C(=O)CCN2CCCCO2)C1 (stereo unspecified),-1%,-1%,23,17*,0%,0%
Cc1ccc2c(C)c(C(=O)N3CCN(C4CCS(=O)(=O)C4)CC3)oc2c1C (stereo unspecified),-8%,0%,-13,18*,.,-7%
Cc1cc2c(c(C)c1Cl)C(c1ccc3c(c1)OCO3)CC(O)(c1ccccc1)O2 (stereo unspecified),.,.,-3,-1,-10%,.
Cc1nc2ccccn2c1C(=O)Nc1ccc(Cl)cc1,-2%,11%,52,24*,-3%,3%
COc1ccc(-c2n[nH]c3c2C(c2ccc(Cl)cc2Cl)NC3=O)cc1 (stereo unspecified),-3%,.,.,.,.,.
CO/N=C1\CN(c2nc3c(cc2F)c(=O)c(C(=O)O)cn3C2CC2)CC1CN (stereo unspecified),3%,.,.,.,-1%,.
CCOC(=O)c1cc(-c2ccc(OC)cc2)n(CCC(=O)Nc2ccccc2OC)c1C,4%,.,.,.,.,.
COc1ccc(NC(=O)C=C(C)C)cc1Cl,-12%,-26%,102*,29*,-3%,16µM*
CCSc1ncc(Cl)c(C(=O)Nc2nc3ccc(Cl)cc3s2)n1,-12%,.,.,.,.,.
CC(NC(=O)c1ccccc1)C(=O)OCC(=O)c1ccc(Br)cc1 (stereo unspecified),-2%,-3%,10,-1,0%,-2%
CCN(CC)C(=O)COc1ccc(/C(C)=N/Nc2ncc(Cl)cc2Cl)cc1,-4%,6%,66*,28*,-11%,5%
CC(C)CN(C(=O)CN1CCc2ccccc21)c1c(N)n(CC(C)C)c(=O)[nH]c1=O,1%,29%,-13,-2,-11%,0%
CCCOc1ncnc2c1[nH]c1ccc(OC)cc12,-8%,-9%,68*,49*,2%,-13%
CCOC(=O)C1=C(C)N(c2ccc(OC)cc2)C(=O)/C1=C\c1cccs1,4%,9%,2,6,-1%,0%
SMILES,Tb PYK inh,RE007 growth inh,Shiga inhibitor,CHX counter,Giardia FBPA inh,LmPK inhibitor
Cc1cc(NC(=O)C(C)C)ncc1NC(=O)c1ccccn1,-13%,18%,129*,30*,-13%,-10%
Cc1cccc2nc(=S)n(C(=O)c3ccco3)n12,-20%,-22%,198*,62*,0%,13µM*
c1ccc2c(NCCc3c[nH]c4ccccc34)c3ccccc3nc2c1,3%,.,24,-11,-2%,3%
Cc1ccc(NC(=S)NNC(=O)c2cccc([N+](=O)[O-])c2)cc1Cl,-1%,7%,0,-2,16%,0%
O=C(Nc1ccccc1)c1cccc(S(=O)(=O)NCc2ccco2)c1,-5%,-1%,52*,50*,1%,-1%
Cc1ccc(-c2cn3c(n2)sc2cc(C(=O)N4CCCCC4)ccc23)cc1,-8%,.,.,.,.,.
Cc1nn(-c2cccc(Cl)c2)c2nc(-c3cccnc3)cc(C(F)(F)F)c12,0%,.,.,.,.,.
C=CCOC(=O)c1sc(NC(=O)c2ccco2)nc1C,-8%,?,128*,28*,2%,-26%
COc1ccc2c(Cl)c(C(=O)NN3CCN(C)CC3)sc2c1,-4%,-11%,26,23*,-10%,1%
COc1cc(/C=N/Nc2nc3ccccc3[nH]2)ccc1O,-20%,4%,33*,37*,1%,-9%
CCn1c(NCc2ccccc2Cl)nc2ccccc21,-7%,-20%,24*,29,9%,1%
Cc1ccc(C(=O)N2CCCC(CCC(=O)NCc3ccccc3F)C2)cn1 (stereo unspecified),-8%,4%,27,21*,.,-3%
CCCCOc1cccc(C(=O)Nc2ccc(NC(=O)c3cccs3)cc2)c1,0%,6%,28,-1,1%,9%
COc1ccc(NC(=O)c2cc(CC(C)C)on2)cc1OC,2%,-12%,+,42*,8%,-1%
Nn1c(SCc2cn3cc(Cl)ccc3n2)nnc1-c1ccncc1,-1%,10%,-2,2,-25%,8%
CC1CCN(C(=O)c2cc3c(ccc4ccccc43)o2)CC1,1%,-7%,77*,20*,.,-12%
CCCc1nn2c(=O)cc(COC(=O)c3ccccc3NC(=O)c3ccc(Cl)cc3)nc2s1,-1%,.,.,.,.,.
Cc1cc(N/N=C2/CCCc3ccccc32)nc2ccccc12,1%,?,57*,54*,-11%,-4%
CCCCCCC#Cc1cc(OC)c(OC)cc1C(N1CC(C)c2ccccc21)N1CC(C)c2ccccc21 (stereo unspecified),.,.,.,.,-8%[12.9 µM],.
Cc1ccc(O)c(C(=O)/C=C/c2ccc3c(c2)OCCCO3)c1,-9%,6%,155*,81*,15%,-21%
Cc1ncc(COC(=O)C(C)C)c2cc(C(=O)Nc3ccccc3C(F)(F)F)c(=O)oc12,-5%,.,.,.,.,.
C=CCN(c1ccc(C(=O)Nc2ccc3c(c2)OCO3)cc1)S(C)(=O)=O,-9%,-2%,32,13*,-8%,3%
COc1ccc2c(c1)CC(C(=O)Nc1cc(Cl)ccc1C)CO2 (stereo unspecified),8%,.,.,.,.,.
O=C(COC(=O)c1cccnc1Cl)c1ccccc1,-18%,-6%,71*,47*,.,?
COc1ccc(/C=N/NC(=O)c2cccnc2)c2ccccc12,-5%,6%,-6,-2,21%,2%
CCCCSc1nc(NCc2ccco2)c2c3c(sc2n1)COC(C)(C)C3,-8%,7%,70*,44*,-7%,3%
COc1cc(CN(C(=O)COc2ccc(Br)cc2)c2ccccn2)cc(OC)c1OC,2%,.,.,.,.,.
Cc1cc(C)c2c3c(sc2n1)C1(CCSCC1)C(C#N)=C(N)O3,0%,14%,29*,18,1%,4%
